From ChEMBL document CHEMBL1157539, “Thousands of chemical starting points for antimalarial lead identification” (Nature, 2010)

Legend:
Assay type in all cases: functional
Plasmodium falciparum [1] = assay: GSK_TCMDC: Inhibition of Plasmodium falciparum 3D7 in whole red blood cells, using parasite LDH activity as an index of growth. Test compounds present at 2uM
Plasmodium falciparum [2] = assay: GSK_TCMDC: Inhibition of Plasmodium falciparum Dd2 in whole red blood cells, using parasite LDH activity as an index of growth. Test compounds present at 2uM
HepG2 = assay: GSK_TCMDC: Percent inhibition of human HepG2 cell line. Test compounds present at 10uM.

| Structure (SMILES) | Inhibition (Plasmodium falciparum [1]) [%] | Inhibition (Plasmodium falciparum [2]) [%] | Inhibition (HepG2) [%] |
| --- | --- | --- | --- |
| Cc1cccc2nc(-c3ccc(-c4cccc(CN5CCN(CCO)CC5)c4)cc3)[nH]c12.O=C(O)C(F)(F)F | 100 | 55 | 20 |
| Cc1nc(C)n(CC(=O)Nc2cccc(-c3cccc(-c4nc5cc(C(F)(F)F)ccc5[nH]4)c3)c2)n1 | 100 | 96 | 62 |
| CC(C)C[C@H](NC(=O)c1cc2ccccc2s1)C(=O)N[C@H]1CCN(Cc2ccc(OC3CCN(C)C3)c(Cl)c2)C1.O=C(O)C(F)(F)F (stereo partly specified) | 97 | 65 | 68 |
| O=C(NC1CCN(c2ccnc(Nc3ccc(F)cc3)n2)C1)c1cc2ccccc2s1 (stereo unspecified) | 99 | 80 | 6 |
| CCCCCCOc1ccc(C(=O)N[C@H]2CCN(CCCCCNC(=O)/C=C/c3ccc(Cl)c(Cl)c3)C2)cc1 | 99 | 25 | 10 |
| COC(=O)c1cccc(CNCc2cccc(-c3ccc(-c4nc5cc(C(F)(F)F)ccc5[nH]4)cc3)c2)c1.O=C(O)C(F)(F)F | 100 | 83 | 13 |
| NC(=O)c1ccccc1OCC(=O)Nc1cccc(-c2ccc(-c3nc4ccccc4[nH]3)cc2)c1 | 95 | 46 | 66 |
| COc1ccc2[nH]ccc(=NN=Cc3ccccc3F)c2c1 | 100 | 98 | 23 |
| Nc1c(-c2ccc(C(=O)NCCNCc3ccccc3)cc2)cnn1-c1ccc(C(F)(F)F)cc1.O=C(O)C(F)(F)F | 85 | 2 | 23 |
| CC(C)CCN1CCC(Oc2ccc(NC(=O)c3ccc(F)cc3)cc2Cl)CC1.O=C(O)C(F)(F)F | 98 | 88 | 33 |
| O=C(NC1CCN(Cc2ccc(Cl)cc2)CC1)c1cn(-c2ccccc2)nc1-c1cccnc1 | 93 | 9 | 13 |
| C#CCNCc1ccc(-c2ccc(-c3nc4cc(C(F)(F)F)ccc4[nH]3)s2)cc1.O=C(O)C(F)(F)F | 98 | 28 | 37 |
| Cc1noc(C)c1-c1cccc(CNCc2ccc(-c3ccc(-c4nc5cc(F)ccc5[nH]4)cc3)cc2)c1.O=C(O)C(F)(F)F | 100 | 92 | 23 |
| Cc1cc(-c2ccnc(Nc3cccc(C#N)c3)n2)cc(C)c1O | 88 | 54 | 50 |
| CN(C)Cc1ccc2cc(NC(=O)c3ccc(-c4ccc(Cl)cc4)cc3)ccc2c1 | 92 | 22 | 21 |
| O=C(Nc1ccc(N2CCC(Nc3ccccn3)CC2)cc1)c1cnc(Cl)c(Cl)c1.O=C(O)C(F)(F)F | 83 | 1 | 46 |
| O=C(/C=C/c1ccc(Cl)c(Cl)c1)NCCCCCN1CCC(NC(=O)Nc2ccc([N+](=O)[O-])cc2)CC1 | 100 | 2 | 20 |
| O=C(O)C(F)(F)F.Oc1ccc(CCNc2nc(NCc3ccc4cc(Cl)ccc4c3)nc(N3CCNCC3)n2)cc1 | 92 | 38 | 14 |
| O=C(CCN1CCCCC1)Nc1ccc(Nc2nccc(NCC(O)c3ccccc3)n2)cc1 (stereo unspecified) | 100 | 60 | 18 |
| CCOc1cc(C(=O)NCCN(CC)c2cccc(C)c2)ccc1-c1nc2cc(Cl)ccc2[nH]1 | 100 | 80 | 0 |
| COc1ccc2nccc([C@@H](O)CN3CCC(NCc4nc5cc(F)cc(F)c5[nH]4)CC3)c2c1.O=C(O)C(=O)O | 99 | 64 | 19 |
| NCC1CCCN1Cc1ccc(-c2ccc(-c3nc4cc(C(F)(F)F)ccc4[nH]3)cc2)cc1.O=C(O)C(F)(F)F (stereo unspecified) | 100 | 98 | 35 |
| O=C1Nc2cccc3c2C1(CCCCCN1CCC(c2c[nH]c4ccncc24)CC1)CCC3 (stereo unspecified) | 95 | 3 | 8 |
| COc1ccc2nccc([C@@H](O)CN3CCC(NCCOc4ccc(F)cc4F)CC3)c2c1.O=C(O)C(=O)O | 100 | 68 | 13 |
| Oc1ccc(C=NNC(S)=Nc2cccc3ccccc23)c(O)c1 | 89 | 72 | 8 |
| Cc1cc(N2CCCC2)nc(Nc2ccc(NC(=O)COc3ccccc3)cc2)n1 | 100 | 86 | 43 |
| CC1CNC(c2cccc(NC(=O)Nc3cccc(C4=NC(C)CN4)c3)c2)=N1.Cl (stereo unspecified) | 94 | 98 | 7 |
